According to PubChem BioAssay (NCATS):
Values joined by “and” are separate entries in the source; they are usually repeats but may differ in a detail not shown here. Identical values can stand only once. Inconclusive results are not listed. Where a call stands in place of a potency, no number is given. Active and inactive are the calls of the source. Unless noted, calls follow the shape of the dose curve; as a rule, active = well fitted curve in the direction sought with a large enough effect; inconclusive = small, poorly fitted or top-dose-only effect, or another doubt; inactive = no such curve, though single readings can be large; an effect the other way counts as inactive or inconclusive.

Legend:
[1] = target: Thyroid hormone receptor beta (Homo sapiens) (UniProt P10828); test: qHTS assay for small molecule agonists of thyroid hormone receptor beta signaling (AID 588545; calls by dose curve)
Thyroid hormone receptor beta (Homo sapiens), sequence (P10828 whole entry, looked up): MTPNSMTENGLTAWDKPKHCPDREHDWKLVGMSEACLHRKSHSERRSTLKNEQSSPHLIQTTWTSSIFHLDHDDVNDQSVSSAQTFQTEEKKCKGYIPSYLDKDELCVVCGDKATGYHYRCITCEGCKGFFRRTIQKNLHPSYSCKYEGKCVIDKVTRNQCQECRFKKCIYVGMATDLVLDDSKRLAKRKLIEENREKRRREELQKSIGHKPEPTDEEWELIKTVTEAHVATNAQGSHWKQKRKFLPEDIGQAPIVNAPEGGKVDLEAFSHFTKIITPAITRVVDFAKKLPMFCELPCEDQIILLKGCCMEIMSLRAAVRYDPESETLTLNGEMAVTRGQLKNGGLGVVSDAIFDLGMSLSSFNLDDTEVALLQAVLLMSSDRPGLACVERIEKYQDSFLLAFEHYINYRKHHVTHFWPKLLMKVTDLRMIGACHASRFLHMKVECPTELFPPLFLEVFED
Method in brief: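 In this cell-based screen, titrated compounds act on HEK 293 cells held in medium with 2% charcoal/dextran FBS, NEAA and pyruvate for 18 hrs at 37 C. Responses are expressed relative to T3 (10 nM) as 100% and basal DMSO as 0%.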

[2] = qHTS assay for small molecule antagonists of retinoid X receptor alpha signaling (AID 588546; active = well fitted inhibition curve with a large enough effect in the signal ratio, with a control signal flat, not every such curve was filed as active; the % refers to the signal ratio;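 also: cells stimulated with 9-cis-retinoic acid as agonist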); details: HEK293T RXRa-UAS-bla, beta-lactamase ratio, antagonist mode; measured here: W530 green channel, cytotoxicity proxy
Method in brief: (§1)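 Beta-lactamase reporter inhibition, read as CCF4 fluorescence ratio (ex 405, em 460/530 nm) after 2 h at RT. HEK293T UAS-bla cells, 2500/well, were stimulated with 9-cis-RA at 500 or 100 nM final alongside test compound for 18 h at 37 C.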

[3] = target: Retinoic acid receptor RXR-alpha (Homo sapiens) (UniProt P19793); test: as above; details: HEK293T RXRa-UAS-bla, beta-lactamase ratio, antagonist mode
Retinoic acid receptor RXR-alpha (Homo sapiens), sequence (P19793 whole entry, looked up): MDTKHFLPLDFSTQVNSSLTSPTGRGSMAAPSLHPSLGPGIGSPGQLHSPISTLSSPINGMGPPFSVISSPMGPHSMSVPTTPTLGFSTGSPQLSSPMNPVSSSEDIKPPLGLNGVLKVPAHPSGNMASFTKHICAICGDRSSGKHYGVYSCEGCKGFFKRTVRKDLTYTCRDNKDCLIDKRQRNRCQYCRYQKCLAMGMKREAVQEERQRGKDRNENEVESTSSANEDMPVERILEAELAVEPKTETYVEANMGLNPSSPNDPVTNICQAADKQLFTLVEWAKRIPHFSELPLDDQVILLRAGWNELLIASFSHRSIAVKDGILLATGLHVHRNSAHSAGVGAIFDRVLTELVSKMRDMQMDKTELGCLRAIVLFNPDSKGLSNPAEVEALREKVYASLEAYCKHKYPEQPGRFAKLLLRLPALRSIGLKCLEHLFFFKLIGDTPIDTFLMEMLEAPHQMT
Method in brief: as §1

[4] = target: Thyroid hormone receptor beta (Homo sapiens) (UniProt P10828); test: qHTS assay for small molecule antagonists of thyroid hormone receptor beta signaling (AID 588547; active = well fitted inhibition curve with a large enough effect in the signal ratio, with a control signal flat, not every such curve was filed as active; the % refers to the signal ratio;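 also: cells stimulated with 0.4 nM T3 agonist during compound exposure; series mostly up to about 77 µM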); details: TR-UAS-bla HEK293, beta-lactamase ratio, antagonist mode, 18 h
Method in brief: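 TR-UAS-bla GripTite HEK293 cells in 2% charcoal/dextran FBS medium were preincubated 4 h at 37 C, given compound (0.59 nM to 92 uM) plus 0.4 nM T3 (final) for 18 h, then CCF4 for 2 h at RT; Hill fit gave IC50.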

[5] = target: Voltage-gated inwardly rectifying potassium channel KCNH2 (Homo sapiens) (UniProt Q12809); test: qHTS Assay for Small Molecule Inhibitors of the Human hERG Channel Activity (AID 588834);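 also: top concentration of the series differs between compounds; lower thallium flux fluorescence means stronger hERG block; nearly all actives have a fitted effect of over 50% in size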
Voltage-gated inwardly rectifying potassium channel KCNH2 (Homo sapiens), sequence (Q12809 whole entry, looked up): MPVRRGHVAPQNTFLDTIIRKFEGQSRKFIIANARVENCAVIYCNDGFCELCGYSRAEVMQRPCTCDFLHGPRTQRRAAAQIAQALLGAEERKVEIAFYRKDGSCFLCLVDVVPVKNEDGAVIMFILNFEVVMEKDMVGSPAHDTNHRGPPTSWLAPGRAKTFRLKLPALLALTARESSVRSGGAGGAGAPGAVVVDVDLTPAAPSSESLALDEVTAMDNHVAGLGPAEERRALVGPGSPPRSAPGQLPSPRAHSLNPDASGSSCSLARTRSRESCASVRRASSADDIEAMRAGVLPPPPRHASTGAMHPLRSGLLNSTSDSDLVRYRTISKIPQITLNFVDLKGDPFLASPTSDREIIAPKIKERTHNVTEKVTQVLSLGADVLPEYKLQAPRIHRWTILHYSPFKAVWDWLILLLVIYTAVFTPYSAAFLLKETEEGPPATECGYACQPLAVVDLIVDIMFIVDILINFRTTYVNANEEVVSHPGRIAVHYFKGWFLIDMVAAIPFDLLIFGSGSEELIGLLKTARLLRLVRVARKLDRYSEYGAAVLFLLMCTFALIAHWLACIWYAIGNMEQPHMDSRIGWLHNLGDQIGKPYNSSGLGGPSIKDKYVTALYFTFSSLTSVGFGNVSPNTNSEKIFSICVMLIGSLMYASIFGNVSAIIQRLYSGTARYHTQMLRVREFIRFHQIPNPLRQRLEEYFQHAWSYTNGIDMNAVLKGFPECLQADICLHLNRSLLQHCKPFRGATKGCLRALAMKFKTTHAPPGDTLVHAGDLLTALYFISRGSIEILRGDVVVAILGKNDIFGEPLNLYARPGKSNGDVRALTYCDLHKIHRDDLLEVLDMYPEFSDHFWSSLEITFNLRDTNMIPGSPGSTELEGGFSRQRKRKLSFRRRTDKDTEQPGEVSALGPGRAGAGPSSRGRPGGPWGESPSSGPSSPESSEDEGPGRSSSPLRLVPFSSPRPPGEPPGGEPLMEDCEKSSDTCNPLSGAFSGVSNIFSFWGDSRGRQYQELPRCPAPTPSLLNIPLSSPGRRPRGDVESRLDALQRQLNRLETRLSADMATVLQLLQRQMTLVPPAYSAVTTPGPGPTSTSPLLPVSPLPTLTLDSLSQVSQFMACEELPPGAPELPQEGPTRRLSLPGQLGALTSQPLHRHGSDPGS
Method in brief: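 Kinetic FDSS fluorescence; U2OS + hERG BacMam (~100 virus particles/cell); FluxOR Tl+ flux; ~10 min cpd; AC50 (Hill).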

[6] = target: Luciferin 4-monooxygenase (Photinus pyralis) (UniProt P08659); test: Biochemical firefly luciferase enzyme assay for NPC (AID 624030);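 also: purified P. pyralis luciferase at 10 nM with luciferin and ATP substrate; series mostly up to about 59 µM; nearly all actives have a fitted effect of over 70% in size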
Luciferin 4-monooxygenase (Photinus pyralis), sequence (P08659 whole entry, looked up): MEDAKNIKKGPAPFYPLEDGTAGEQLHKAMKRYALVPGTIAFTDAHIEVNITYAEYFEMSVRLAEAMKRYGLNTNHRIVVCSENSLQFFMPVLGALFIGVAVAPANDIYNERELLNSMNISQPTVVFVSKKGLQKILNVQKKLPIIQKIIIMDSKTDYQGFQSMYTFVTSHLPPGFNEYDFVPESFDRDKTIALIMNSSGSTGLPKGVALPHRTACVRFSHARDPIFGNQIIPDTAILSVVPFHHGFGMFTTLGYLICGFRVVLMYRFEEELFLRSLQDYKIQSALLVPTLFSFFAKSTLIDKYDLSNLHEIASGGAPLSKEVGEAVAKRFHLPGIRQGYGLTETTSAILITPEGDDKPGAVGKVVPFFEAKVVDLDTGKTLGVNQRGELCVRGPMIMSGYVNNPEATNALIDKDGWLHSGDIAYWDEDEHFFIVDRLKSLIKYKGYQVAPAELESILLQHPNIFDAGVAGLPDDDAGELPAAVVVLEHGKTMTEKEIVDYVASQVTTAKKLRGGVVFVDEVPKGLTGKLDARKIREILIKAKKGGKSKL
Method in brief: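 Counter-screen for direct inhibition of the luciferase enzyme by approved-drug library compounds, run at 10 nM enzyme in 50 mM Tris acetate (final). Luminescence was read within 5 min of enzyme-buffer addition and normalized to PTC124 versus DMSO (0%).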

[7] = S16 Schwann cell viability assay (CellTiter-Glo assay) (AID 624031);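 also: cellular ATP luminescence as a viability measure; series mostly up to about 58 µM; nearly all actives have a fitted effect of over 70% in size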
Method in brief: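 Native S16 rat Schwann cells, 500-750 cells/well in DMEM with 10% FBS, dosed with compound after overnight culture and incubated 24h at 37 degree Celsius/5% CO2. Viability by CellTiter-Glo luminescence; % activity normalized to no-cell wells and DMSO-treated cells.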

[8] = S16 Schwann cell PMP22 intronic element firefly luciferase assay (AID 624032); also: series mostly up to about 58 µM; nearly all actives have a fitted effect of over 30% in size
Method in brief: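 Rat S16 Schwann cells stably carrying a PMP22 intronic element-driven Fluc reporter were seeded overnight, then exposed to compounds for 24 h at 37 °C. Luminescence was normalized to PTC124 (positive control) and DMSO (0% activity).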

[9] = qHTS assay for small molecule agonists of the antioxidant response element (ARE) signaling pathway (AID 651741; active = well fitted activation curve with a large enough effect in the signal ratio; the % refers to the signal ratio; also: potency is read from the fitted curve at half-maximal effect)
Method in brief: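 ARE-bla HepG2 cells (beta-lactamase reporter under ARE control) were plated at 2,000 cells/well, preincubated 5 h at 37 C/5% CO2, then treated with DMSO-dissolved compounds for 16 h at 37 C; LiveBLAzer B/G FRET substrate added, fluorescence read after 2 h at room temperature.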

[10] = qHTS assay for small molecule activators of the nuclear factor-kappa B (NF-kB) signaling pathway (AID 651749; active = well fitted activation curve with a large enough effect in the signal ratio; the % refers to the signal ratio; also: series mostly up to about 77 µM); details: NF-kB-bla ME-180 cells, beta-lactamase FRET ratio, 16 h; stronger effect = higher value
Method in brief: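 ME-180 cells stably carrying a beta-lactamase reporter under an NF-kB response element were exposed to compound or DMSO vehicle for 16 hr at 37C, 5% CO2. Pathway activation was read by FRET, since reporter expression disrupts FRET.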

[11] = target: Tumor necrosis factor (Homo sapiens) (UniProt P01375); test: qHTS assay to identify small molecules that stimulate Tumor Necrosis Factor-alpha (TNF-alpha) secretion (AID 651757; active = well fitted curve in the direction sought with a large enough effect in the signal ratio; the % refers to the signal ratio)
Tumor necrosis factor (Homo sapiens), sequence (P01375 whole entry, looked up): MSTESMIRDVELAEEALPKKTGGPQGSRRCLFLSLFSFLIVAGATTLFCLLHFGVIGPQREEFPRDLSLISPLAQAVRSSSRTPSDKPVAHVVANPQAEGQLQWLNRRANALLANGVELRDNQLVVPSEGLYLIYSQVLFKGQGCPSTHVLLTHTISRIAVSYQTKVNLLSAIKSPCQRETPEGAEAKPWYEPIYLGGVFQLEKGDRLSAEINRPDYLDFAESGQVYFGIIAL
Method in brief: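 Secreted TNF-alpha from compound-treated THP-1 cells (17 hrs, 37 C) was quantified with a homogeneous time-resolved fluorescence antibody assay.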

[12] = qHTS assay for environmental chemicals that activate the Aryl hydrocarbon Receptor (AhR) signaling pathway (AID 651777); details: 1A2-DRE human hepatoma cells, luciferase, 24 h; stronger effect = higher value; also: nearly all actives have a fitted effect of over 15% in size
Method in brief: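 Human hepatoma 1A2-DRE cells stably carrying a DRE/CYP1A2 promoter–luciferase reporter, 1,200 cells/well, exposed to compound 24 hr at 37 C. Luciferase read by One-Glo luminescence after 30 min at room temperature; increased signal marks AhR activation.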

[13] = target: Peroxisome proliferator-activated receptor alpha (Homo sapiens) (UniProt Q07869); test: qHTS assay for small molecule agonists of the peroxisome proliferator-activated receptor alpha (PPARalpha) signaling pathway (AID 651778); details: PathHunter PPARalpha complementation, chemiluminescence, 6 h; stronger effect = higher value
Peroxisome proliferator-activated receptor alpha (Homo sapiens), sequence (Q07869 whole entry, looked up): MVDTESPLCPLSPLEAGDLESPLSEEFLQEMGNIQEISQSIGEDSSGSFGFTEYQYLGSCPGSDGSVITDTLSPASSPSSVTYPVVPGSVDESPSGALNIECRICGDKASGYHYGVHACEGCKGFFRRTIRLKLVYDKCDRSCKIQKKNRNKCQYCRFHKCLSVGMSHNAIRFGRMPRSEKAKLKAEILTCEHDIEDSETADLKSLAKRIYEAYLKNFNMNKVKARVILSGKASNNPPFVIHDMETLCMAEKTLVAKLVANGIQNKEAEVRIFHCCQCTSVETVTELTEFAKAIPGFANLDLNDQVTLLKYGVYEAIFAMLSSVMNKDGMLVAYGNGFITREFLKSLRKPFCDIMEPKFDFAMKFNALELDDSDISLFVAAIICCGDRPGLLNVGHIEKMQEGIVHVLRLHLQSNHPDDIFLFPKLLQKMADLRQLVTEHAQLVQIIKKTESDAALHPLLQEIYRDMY
Method in brief: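 Cells plated at 2,000/well and held overnight at 37 C, 5% CO2, then compound added by pin tool for 6 hr; after PathHunter detection reagent and 60 min at room temperature, chemiluminescence from enzyme complementation was read.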

[14] = qHTS assay for small molecule agonists of the antioxidant response element (ARE) signaling pathway measured by Nrf2-dependant transcriptional activity (AID 720636; active = well fitted curve in the direction sought with a large enough effect in the repeat runs; an effect the other way counts as inactive or inconclusive)
Method in brief: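 ARE-luc HepG2 cells carrying an Nrf2-responsive luciferase reporter, in medium with 1% dialyzed FBS, exposed to compound for 16 hr at 37 C, 5% CO2. Luminescence read 30 min after ONE-Glo addition.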

[15] = S16 Schwann cell PMP22 intronic element beta-lactamase assay (AID 624044; calls by dose curve; also: nearly all actives have a fitted effect of over 15% in size)
Method in brief: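 Rat S16 Schwann cells with beta-Lac driven by a PMP22 intronic element, compound-treated 24 h at 37 °C. LiveBLAzer FRET B/G read: 460 nm normalized to potassium clavulanate vs DMSO; 535 nm FRET as viability; concentration-effect curves classified.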

[16] = qHTS assay for small molecule activators of the p53 signaling pathway (AID 651743; active = well fitted activation curve with a large enough effect in the signal ratio, not every such curve was filed as active; the % refers to the signal ratio; also: series mostly up to about 92 µM); details: HCT-116 p53RE-bla, beta-lactamase FRET ratio, 16 h; stronger effect = higher value
Method in brief: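 p53RE-bla HCT-116 cells with a stably integrated beta-lactamase reporter under p53 response elements were plated, rested 5 hours at 37 C/5% CO2, then exposed to compounds in DMSO for 16 hours at 37 C. LiveBLAzer B/G FRET substrate was read after 2 hours at room temperature.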

[17] = qHTS assay to identify small molecules that stimulate interleukin-8 (IL-8) secretion (AID 651758; active = well fitted activation curve with a large enough effect in the signal ratio; the % refers to the signal ratio)
Method in brief: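 THP-1, 2000 cells/well; cpd 16 h, 37 C; add cryptate + XL665 anti-IL-8 Abs; RT 1-3 h; TR-FRET read.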

## O=C(c1ccccc1)C(O)c1ccccc1 (stereo not given)
[1]
  outcome: inactive
[2]
  max response: -8.34%
[3]
  max response: 0.509% (inactive)
[4]
  activity change % (negative = inhibition): 7.64% (inactive) and -3.28% (inactive)
[5]
  Potency: inactive
[6]
  Potency: inactive
[7]
  outcome: inactive
[8]
  Potency: inactive
[9]
  Potency: inactive
[10]
  activation: -2.35% (inactive) and -0.255% (inactive)
[11]
  outcome: inactive
[12]
  activation: -1.25% (inactive) and 2.53% (inactive)
[13]
  max response: -1.85% (inactive) and -1.14% (inactive)
[14]
  outcome: inactive

## O=C1C(c2[nH]c3ccccc3c2O)=Nc2ccccc21
[1]
  outcome: inactive
[2]
  max response: 0.17%
[3]
  max response: 9.96% (inactive)
[4]
  activity change % (negative = inhibition): 0.455% (inactive)
[5]
  Potency: inactive
[7]
  outcome: inactive
[8]
  Potency: inactive
[15]
  outcome: inactive
[9]
  Potency: 47.3 µM (active)
[16]
  activation: -4.39% (inactive)
[10]
  activation: -0.0626% (inactive)
[11]
  outcome: inactive
[13]
  max response: -5.35% (inactive)
[14]
  outcome: inactive

## Cc1c(C(=O)NCCO)[n+](=O)c2ccccc2n1[O-]
[1]
  outcome: inactive
[2]
  max response: -9.28%
[3]
  max response: -2.52% (inactive)
[4]
  activity change % (negative = inhibition): -3.26% (inactive)
[5]
  Potency: inactive
[6]
  Potency: inactive
[7]
  outcome: inactive
[8]
  Potency: inactive
[16]
  activation: 3.58% (inactive)
[10]
  activation: -3.75% (inactive)
[12]
  activation: -0.247% (inactive)
[13]
  max response: -1.31% (inactive)
[14]
  outcome: inactive

## FC(F)(F)C(Cl)Br (stereo not given)
[1]
  outcome: inactive
[2]
  max response: -1.63%
[3]
  max response: -3.82% (inactive)
[4]
  activity change % (negative = inhibition): 8.04% (inactive)
[5]
  Potency: inactive
[6]
  Potency: inactive
[7]
  outcome: inactive
[8]
  Potency: inactive
[16]
  activation: -1.4% (inactive)
[11]
  outcome: inactive
[17]
  outcome: inactive
[12]
  activation: 0.539% (inactive)
[13]
  max response: -5.56% (inactive)
[14]
  outcome: inactive

## CC(=O)Nc1ccccc1
[1]
  outcome: inactive
[2]
  max response: -2.29%
[3]
  max response: -0.837% (inactive)
[4]
  activity change % (negative = inhibition): 8.98% (inactive)
[5]
  Potency: inactive
[6]
  Potency: inactive
[7]
  outcome: inactive
[8]
  Potency: inactive
[10]
  activation: -0.999% (inactive)
[11]
  outcome: inactive
[12]
  activation: -1.4% (inactive)
[13]
  max response: -5.14% (inactive)
[14]
  outcome: inactive

## O=C(O)CCCCC1CCSS1 (stereo not given)
[1]
  outcome: inactive
[2]
  max response: -14.4%
[3]
  max response: -5.4% (inactive)
[4]
  activity change % (negative = inhibition): 1.34% (inactive)
[5]
  Potency: inactive
[6]
  Potency: inactive
[7]
  outcome: inactive
[8]
  Potency: inactive
[9]
  Potency: 48.6 µM (active) and 37.6 µM (active)
[16]
  activation: -5.57% (inactive) and 16.2% (inactive)
[10]
  activation: -0.268% (inactive) and -2.59% (inactive)
[11]
  outcome: inactive
[17]
  outcome: inactive
[12]
  activation: 1.47% (inactive) and -0.721% (inactive)
[13]
  max response: -5.44% (inactive) and -4.99% (inactive)
[14]
  outcome: inactive

## CCCCCCCCCCCCCCCCCCO
[1]
  outcome: inactive
[2]
  max response: 4.76%
[3]
  max response: 3.77% (inactive)
[4]
  activity change % (negative = inhibition): 3.9% (inactive)
[5]
  Potency: inactive
[6]
  Potency: inactive
[7]
  outcome: inactive
[16]
  activation: -2.92% (inactive)
[12]
  activation: 0.518% (inactive)
[13]
  max response: -0.423% (inactive)
[14]
  outcome: inactive
